What was measured:
Details in all cases: concentration: 1 μM, replicates: in singlicate; n = 1
DYRK1B = tested on: DYRK1B
DYRK2 = tested on: DYRK2
EGFR = tested on: EGFR
EIF2AK1 = tested on: EIF2AK1
EPHA1 = tested on: EPHA1
EPHA2 = tested on: EPHA2
EPHA3 = tested on: EPHA3
EPHA4 = tested on: EPHA4
EPHA5 = tested on: EPHA5
EPHA6 = tested on: EPHA6
EPHA7 = tested on: EPHA7
EPHA8 = tested on: EPHA8
EPHB1 = tested on: EPHB1
EPHB2 = tested on: EPHB2
EPHB3 = tested on: EPHB3
EPHB4 = tested on: EPHB4
EPHB6 = tested on: EPHB6
ERBB2 = tested on: ERBB2
ERBB3 = tested on: ERBB3
ERBB4 = tested on: ERBB4
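Also: KINOMEscan kinase panel screen.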

SMILES	%Inh (DYRK1B) [%]	%Inh (DYRK2) [%]	%Inh (EGFR) [%]	%Inh (EIF2AK1) [%]	%Inh (EPHA1) [%]	%Inh (EPHA2) [%]	%Inh (EPHA3) [%]	%Inh (EPHA4) [%]	%Inh (EPHA5) [%]	%Inh (EPHA6) [%]	%Inh (EPHA7) [%]	%Inh (EPHA8) [%]	%Inh (EPHB1) [%]	%Inh (EPHB2) [%]	%Inh (EPHB3) [%]	%Inh (EPHB4) [%]	%Inh (EPHB6) [%]	%Inh (ERBB2) [%]	%Inh (ERBB3) [%]	%Inh (ERBB4) [%]
CN1CCN(Cc2ccc(NC(=O)Nc3ccc(N(C)c4ccnc(Nc5ccc(CS(C)(=O)=O)cc5)n4)cc3)cc2)CC1.Cl [GW827654]	3	32	0	0	33	29	49	0	5	2	10	77	11	28	0	0	94.5	48	45	33
Cc1cccc(Nc2nc(N[C@H]3CCCC[C@H]3N)ncc2C(N)=O)c1.Cl [GSK986310]	37	24	38	22	26	11	58	6	2	6	21	9	32	25	15	4	17	20	0	21
CC(C)NCC(Cc1ccccc1)NC(=O)c1cc(Br)c(-c2ccnc3[nH]ccc23)s1.Cl.Cl (stereo not shown) [GSK1383281]	29	33	26	0	6	0	8	0	0	0	0	0	16	0	2	2	6	16	0	10
Cc1ccc(NC(=O)c2ccnc(N3CCCCC3)c2)cc1-c1ccc(C(=O)NCC2CC2)cc1 [GW775610]	29	2	26	0	0	5	6	0	31	0	0	0	0	0	0	0	5	21	0	19
Cl.N#CCc1ccc(Nc2nccc(Nc3ccc(Oc4ccccc4)cc3)n2)cc1 [GW639905]	0	8	33	5	1	9	0	0	0	0	0	0	0	6	0	0	46	23	96.3	53
